According to PubChem BioAssay:
Several values for one entry are separate records, joined by “and”; a condition that tells them apart may be missing. Equal entries are not always repeated. Activity calls are given as the source filed them.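 The calls were made as follows: active = z-score of at least 1.8 in each of two replicates, scored against plate mean and spread of sample wells; inactive = the rest.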

test: MELAS cybrid and Rieske KO viability enhancers – cell-based, MELAS cybrids, Rieske KO mouse fibroblasts, CellTiter-Glo, primary screen (AID 1508586); details: Rieske KO mouse fibroblast survival, low glucose, CellTiter-Glo 72 h;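 also: test concentration not given here; z relative to plate mean and SD of compound and empty wells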

SMILES | z-score
CCCCCN(C)CCC(O)(P(=O)(O)O)P(=O)(O)O | 0.068 and -1.03
CCC1(C)CC(=O)NC(=O)C1 | -0.288 and -0.916
C[C@]12CC[C@@H](O)C[C@@H]1CC[C@@H]1[C@@H]2CC[C@]2(C)C(=O)CC[C@@H]12 | -0.286
Oc1ccc2c3c1O[C@H]1c4oc5ccccc5c4C[C@@]4(O)[C@@H](C2)N(CC2CC2)CC[C@]314 | 0.281
C[C@]12CCC(=O)C=C1CC[C@@H]1[C@@H]2C(=O)C[C@]2(C)C(=O)CC[C@@H]12 | -0.446
C[N+]1(C)C2CC[C@H]1CC(OC(=O)C(CO)c1ccccc1)C2 (stereo partly drawn) | -0.854
O=C1OCCN1N=Cc1ccc([N+](=O)[O-])o1 | -1.17
CN1[C@@H]2CC[C@H]1CC(OC(=O)C1C=Nc3ccccc31)C2 (stereo partly drawn) | -0.387 and 0.113
C[C@]12CCC3[C@@H](CC[C@@H]4C[C@H](O)CC[C@]34C)[C@@H]1CCC2=O (stereo partly drawn) | 0.448
CCC1=C[C@@H]2CN3CCc4c([nH]c5ccccc45)[C@@](C(=O)OC)(C2)[C@@H]13 | -0.315 and -0.157
CCOC(=O)c1cncn1[C@@H](C)c1ccccc1 | -0.415
Clc1ccc(C(Cn2ccnc2)OCc2csc3c(Cl)cccc23)c(Cl)c1 (stereo not drawn) | 2.82 and 1.72
C[C@]12CC[C@H](O)C[C@H]1CC[C@@H]1[C@@H]2C[C@@H](O)[C@]2(C)[C@@H](C3=CC(=O)OC3)CC[C@]12O | -0.935
CCC(=O)OC(Cc1ccccc1)(c1ccccc1)C(C)CN(C)C (stereo not drawn) | -0.451
C(#CCN1CCCC1)CN1CCCC1 | -0.183
CN1[C@@H]2CC[C@H]1CC(OC1c3ccccc3CCc3ccccc31)C2 (stereo partly drawn) | 0.907
CN[C@@H]1[C@@H](O)[C@@H](O[C@@H]2[C@@H](O)[C@H](O[C@H]3O[C@H]([C@@H](C)NC)CC[C@H]3N)[C@@H](N)C[C@H]2N)OC[C@]1(C)O | 0.179
C[N+]1([O-])[C@@H]2CC(OC(=O)[C@H](CO)c3ccccc3)C[C@H]1[C@@H]1O[C@@H]12 (stereo partly drawn) | -0.531
CN[C@@H]1[C@@H](O)[C@@H](O[C@@H]2[C@@H](O)[C@H](O[C@H]3O[C@H]([C@@H](C)NC)CC[C@H]3N)[C@@H](N)C[C@H]2N)OC[C@]1(C)O (tested in a mixture with another compound) | -0.563
CCC1C(=O)OCC1Cc1cncn1C (stereo not drawn) | -0.153 and 0.0525
CN1CC[C@@]2(C)c3cc(O)ccc3N(C)[C@H]12 | 1.44
C=C(C)[C@@H]1C2C(=O)O[C@H]1[C@H]1OC(=O)[C@@]34OC3C[C@]2(O)[C@@]14C (stereo partly drawn) | 0.218
C[C@]12CC[C@H](O)C[C@H]1CC[C@@H]1[C@@H]2CC[C@]2(C)[C@@H](C3=CC(=O)OC3)CC[C@]12O | 0.0544
CCCCCC[C@H]1C(=O)O[C@H](C)C(NC(=O)c2cccc(NC=O)c2O)C(=O)O[C@@H](C)[C@@H]1OC(=O)CC(C)C (stereo partly drawn) | 0.0989
CC(=O)OCC(=O)[C@H]1CC[C@H]2[C@@H]3CC[C@H]4C[C@H](O)CC[C@]4(C)[C@H]3C(=O)C[C@]12C | 0.294

test: galactose survival enhancers in mitochondrial complex I cybrids – cell-based, galactose medium, ATP luminescence, primary screen (AID 1645843); details: complex I mutant cybrid cells, 72 h, stronger effect = higher value;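 also: positive z means more ATP and so rescue of galactose-driven cybrid death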

SMILES | z-score
CNC1CC(c2ccc(Cl)c(Cl)c2)c2ccccc21 (stereo not drawn) | -1.44 (inactive)
CCCCCN(C)CCC(O)(P(=O)(O)O)P(=O)(O)O | 0.42 (inactive) and 0.08 (inactive)
Oc1ccc2c3c1O[C@H]1c4oc5ccccc5c4C[C@@]4(O)[C@@H](C2)N(CC2CC2)CC[C@]314 | -0.095 (inactive)
C[C@]12CCC(=O)CC1CCC1C2CC[C@@]2(C)C1CC[C@]2(C)O (stereo partly drawn) | -0.195 (inactive)
C[C@]12Cc3cn[nH]c3CC1CCC1C2CC[C@@]2(C)C1CC[C@]2(C)O (stereo partly drawn) | -0.42 (inactive)
CC1CCCC(O)CCCCCc2cc(O)cc(O)c2C(=O)O1 (stereo not drawn) | -0.095 (inactive)
Oc1ccc2c3c1OC1C(O)CC[C@@]4(O)C(C2)N(CC2CCC2)CC[C@]314 (stereo partly drawn) | 0.8 (inactive)
C[C@]12CC(=CO)C(=O)CC1CCC1C2CC[C@@]2(C)C1CC[C@]2(C)O (stereo partly drawn) | -1.14 (inactive)
CCC1C(=O)OCC1Cc1cncn1C (stereo not drawn) | 1.16 (inactive) and 0.695 (inactive)
Nc1cc2c(ncn2CCOCP(=O)(O)O)c(=O)[nH]1 | -0.655 (inactive)
C[C@]12CCC(O)CC1=CCC1C2CC[C@@]2(C)C1CC[C@]2(C)O (stereo partly drawn) | -0.34 (inactive)
Oc1cc2c(cc1O)C1c3ccccc3CNC1CC2 (stereo not drawn) | -1.86 (inactive)
CC(C)(O)C1C2OC(=O)C1[C@]1(O)CC3O[C@]34C(=O)OC2[C@]14C (stereo partly drawn) (tested in a mixture with another compound) | 0.86 (inactive)
